Most compounds without a hit are left out; they make up all but 3.6% or so of the library.
TDP-43 yeast inh – rescues yeast growth from TDP-43 toxicity; TDP-43 expressing yeast growth rescue, BacTiter-Glo, 24 h; Potency, µM (highest dose often 46.1 µM), usual class: activators; 1.8% of 410,000 active; note: nearly all actives have a fitted effect of over 50% in size
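Cell-based yeast growth screen: TDP-43 expression induced in galactose, inoculum OD600=0.02 after raffinose pregrowth to mid-log. Read-out BacTiter-Glo luminescence at 24 hr, 30 deg C; inhibition of toxicity seen as signal increase.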
FUS suppressor – suppressors of FUS proteinopathy in yeast; S. cerevisiae FUS-expressing, growth rescue, OD600, 24 h; Potency, µM (doses to about 76.6 µM), most hits filed as activators; 0.24% of 390,000 active; note: nearly all actives have a fitted effect of over 55% in size
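Cultures pregrown in 2.5% raffinose medium are shifted to minimal medium containing 2% galactose to express toxic FUS. Compounds are tested at several concentrations. After 24hr at 30C, growth is quantified at 600 nm absorbance.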
aSyn rescue – inhibitors of alpha-synuclein toxicity in yeast | Yeast expressing alpha-synuclein, growth rescue, BacTiter-Glo, 24 h | Potency, µM (top dose mostly 46.1 µM), usual class: activators | 0.14% of 370,000 active | AID 652106; note: nearly all actives have a fitted effect of over 65% in size
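Readout is rescue of growth in alpha-synuclein-expressing yeast, so inhibitors of toxicity appear as activators. Growth after 24 hr at 30 deg C in galactose medium is quantified by luminescence.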
MmCpn inh – inhibitors of Methanococcus maripaludis chaperonin TRiC (MmCpn) | purified Mm-Cpn ATPase, ADP Transcreener TR-FRET | Potency, µM (highest dose often 76.9 µM), most hits filed as inhibitors | 0.031% of 330,000 active; note: nearly all actives have a fitted effect of over 80% in size
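Reaction buffer contained 30 mM Tris pH 7.4, 100 mM KCl, 5 mM MgCl2 and 1 mM DTT. Mm-CPN (25 nM final) hydrolysed 10 uM ATP over 30 min at 37°C; ADP was read by HTRF.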
Abeta rescue – A-beta toxicity reversal in yeast; yeast expressing A-beta42, growth rescue, OD600, 48 h; response scale: 0% DMSO, 100% iron-clioquinol control; Potency, µM (titrated, usually from 46.1 µM), actives largely listed as activators; 0.063% of 410,000 active; note: nearly all actives have a fitted effect of over 55% in size
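Yeast growth medium received pinned compounds, then yeast cells expressing toxic A-beta were added; plates incubated at 30 C for 48 hr. Growth read as absorbance at 600 nm, normalized to DMSO and equimolar FeCl3 plus clioquinol controls.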
ClpP mod – qHTS Assay for Activators of ClpP; ATP-dependent Clp protease proteolytic subunit (Bacillus subtilis (strain 168)), P80244; purified B. subtilis ClpP, FRET peptide cleavage, 20 min; Potency, µM (series often up to 57.5 µM); 1.9% of 340,000 active; AID 651965, 2013; active = well fitted falling curve with a large enough effect; inconclusive = small, poorly fitted or top-dose-only effect; inactive = no such curve, though single readings can be large or run the other way; note: the source files actives as falling curves though it sought activators and does not explain the sign; nearly all actives have a fitted effect of over 65% in size
Target sequence (P80244 whole entry, looked up): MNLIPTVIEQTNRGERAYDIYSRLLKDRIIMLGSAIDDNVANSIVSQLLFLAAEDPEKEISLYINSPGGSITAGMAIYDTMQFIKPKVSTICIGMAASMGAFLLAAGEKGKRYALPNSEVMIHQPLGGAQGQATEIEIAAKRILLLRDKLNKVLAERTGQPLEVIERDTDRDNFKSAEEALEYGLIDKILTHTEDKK
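ClpP 10 microg/mL final, pH 8 Tris/KCl buffer with BSA, glycerol, Tween-20; compound pinned in; FRET-FV substrate; RT 20 min; Ex320/Em430; ΔFRET vs ADEP 5.8 microM, DMSO, no enzyme.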
Hits are given with their value; i = inactive; ? = inconclusive; nt = no result shown; [ ] = another dose, or the depositor's remark. Unless noted, calls come from the whole dose curve; as a rule, active = well fitted curve in the direction sought with a large enough effect; inconclusive = small, poorly fitted or top-dose-only effect, or another doubt; inactive = no such curve, though single readings can be large; an effect the other way counts as inactive or inconclusive.

SMILES	TDP-43 yeast inh	FUS suppressor	aSyn rescue	MmCpn inh	Abeta rescue	ClpP mod
CC(=O)N1CCN(c2ccc(NC(=O)C(C)Oc3ccc(Cl)cc3Cl)cc2)CC1 (stereo not given)	11µM	?	i	i	i	i
COC(=O)C1=C(C)NC(C)=C([N+](=O)[O-])[C@H]1c1ccccc1C(F)(F)F	nt	nt	i	nt	nt	i
COc1ccc(OCCCC(=O)Nc2nc(-c3ccccn3)cs2)cc1	11µM	i	i	i	?	i
Cc1ccc2c(c1)c1cccc3c1n2CCN3CCC(N)=O	i	i	i	i	i	14µM
O=[N+]([O-])c1ccc(OCCCN2CCC(C(O)(c3ccccc3)c3ccccc3)CC2)c(Cl)c1	nt	i	nt	nt	nt	nt
O=C(NNC(=S)Nc1ccc(Cl)c(Cl)c1)c1ccccn1	i	i	10µM	i	i	i
COc1cccc(CNC(=O)c2cccc(-n3c(C)nc4cccnc43)c2)c1OC	i	i	nt	nt	i	i
CCCSc1nnc(NC(=O)c2sc3nc(-c4cccs4)ccc3c2N)s1	i	13µM	i	i	i	?
Cc1cccc(N2C(N)=C(C#N)C(C#N)(C#N)C2c2ccccc2)c1 (stereo not given)	i	i	i	nt	i	14µM
COC(=O)C1=C(C)N(c2cc(Cl)cc(Cl)c2)C(=O)C1	17.8µM	i	i	i	i	i
CCC(=O)Nc1ccccc1-c1nc2ccccc2n(Cc2cccc(Br)c2)c1=O	i	i	nt	nt	i	i
CCOCCCNC(=S)N(Cc1ccccc1)Cc1nc2ccccc2c(=O)[nH]1	i	i	i	i	i	i
Cc1cc(C)c2oc(-c3ccc(Cl)c(NC(=O)c4cccs4)c3)nc2c1	i	i	i	nt	i	?
CCC(CC)C(=O)N1CCc2cc(OC)c(OC)cc2C1COc1ccc(C(=O)OC)cc1 (stereo not given)	28µM	?	i	nt	i	i
COCc1cc(=O)[nH]c(SCCS(=O)(=O)c2ccc(Cl)cc2Cl)n1	6.3µM	i	i	i	i	i
N/C(=N\OC(=O)CCC1CCCC1)c1cccc([N+](=O)[O-])c1	20µM	i	i	i	i	i
COc1ccc(CCNC(=O)c2[nH]c(C)c(C(C)=O)c2C)cc1	i	i	i	i	i	35µM
COc1ccc(-c2cc(-c3ccccc3)nc(NN)n2)cc1OC	i	i	i	i	i	nt
O=C(Nc1nc(-c2ccccn2)cs1)C1CC1	i	i	i	i	?	i
OC1CCN(c2c3c(nc4cc(-c5ccc(Cl)cc5)nn24)CCC3)CC1	i	i	i	i	i	14µM
O=C(CNC(=O)c1ccccc1)OCC(=O)c1ccccc1	nt	nt	i	nt	nt	i
Nc1ccc(C(=O)OCCCc2nc3ccccc3[nH]2)cc1	i	i	i	i	i	28µM
c1ccc(-n2c(-c3ccco3)nnc2-c2ccco2)cc1	i	i	i	i	i	14µM
O=C(Nc1cccn(Cc2c(Cl)cccc2Cl)c1=O)C1CC1	?	i	i	i	i	nt
CC(C)c1ccc(NC(=O)c2cc(S(=O)(=O)NCC3COc4ccccc4O3)ccc2F)cc1 (stereo not given)	?	?	?	i	i	i
SMILES	TDP-43 yeast inh	FUS suppressor	aSyn rescue	MmCpn inh	Abeta rescue	ClpP mod
CCCn1cc(S(=O)(=O)c2ccccc2)c(=O)c2cc(F)c(N3CCCCCC3)cc21	i	i	nt	nt	i	28µM
O/N=C/c1ccn(-c2ccc(Br)cc2)c1	14µM	i	i	i	i	i
COc1ccc(C(=O)CSc2nnc(C3CCCCC3)n2N)c(OC)c1	i	?	i	i	i	i
COc1ccc(CC(=O)Nc2ccc3nc(Nc4cccc(Cl)c4)cc(C)c3c2)cc1	?	?	nt	nt	i	i
Cc1ccc(C(=O)N2CCN(S(=O)(=O)c3cc(Br)ccc3Br)CC2)o1	20µM	i	i	i	i	nt
Cc1ccc(-c2cnc(C3CC3)o2)cc1S(=O)(=O)Nc1ccccc1	31.6µM	i	?	i	i	i
Cc1ccc(NC(=O)Nc2cccs2)c(C)c1	i	i	nt	nt	i	i
Cc1cc(NCCN2CCOCC2)n2c(nc3ccccc32)c1C#N	i	i	i	i	i	3.55µM
Cn1c(=S)[nH]c2cc(C(=O)N3CCN(C(=O)c4ccccc4)CC3)ccc2c1=O	nt	nt	i	nt	nt	i
O=C(/C=C/c1ccccc1)CC(O)(c1ccccc1)C(F)(F)F (stereo not given)	13µM	i	?	i	i	i
COc1cccc(NC(=O)CN(C)C(=O)c2cccnc2Nc2cccc(C(F)(F)F)c2)c1	?	?	i	i	i	i
CCc1ccc(NC(=O)CSc2nc(C)c(C(=O)Nc3ccccc3)c(-c3ccc(OC)c(OC)c3)c2C#N)cc1	i	?	nt	nt	i	i
COC(=O)c1nnn(-c2cccc(C)c2)c1C(=O)OC	i	i	nt	nt	i	i
c1ccc2c(c1)[nH]c1c(N3CCCC3)ncnc12	i	i	i	i	?	i
CCN1CCN(C(=S)Nc2ccc3nc(N4CCN(CC)CC4)cc(C)c3c2)CC1	i	nt	?	i	i	?
CN1CCc2nc3sc(C(=O)Nc4ccccc4OC(F)(F)F)c(N)c3cc2C1	17.8µM	?	nt	nt	i	i
Cc1ccc(NC(=O)CSc2nc(=O)n(CCN3CCOCC3)c3c2CCC3)c(C)c1	i	i	nt	nt	i	i
O=C(CCNc1cc(Cl)cc(Cl)c1)c1cccs1	10µM	i	i	i	i	i
Cc1ccc(C)c(CSc2c(C(C)C)cnc3c2c(=O)n(C)c(=O)n3C)c1	i	i	nt	nt	i	i
Cc1cccc(C(=O)Nc2ccc(NC(=O)Cc3ccc(Cl)cc3)cc2)c1	i	nt	i	i	i	32µM
Cc1ccc(CN(Cc2ccco2)C(=O)COc2ccc(Cl)cc2)o1	i	i	nt	nt	i	i
O=C(CSc1oc(-c2cccs2)nc1S(=O)(=O)c1ccccc1)Nc1ccc(F)cc1	i	i	nt	nt	i	i
O=C(Nc1ccc(Cl)c(Cl)c1)N1CCCCCC1	i	i	i	i	i	i
CCc1ccc(-c2csc(NC(=O)C3=COCCO3)n2)cc1	18µM	i	i[1.84 µM]	i	i	i
CCOc1ccc2[nH]c(=O)c(CN(CCO)Cc3nnnn3CCc3ccccc3)cc2c1	i	i	i	i	i	32µM
CNc1c(Cl)cc(/C=C2\C=Cc3ccccc32)cc1Cl	nt	nt	i	nt	nt	i
O=C(NCc1ccco1)c1cc([N+](=O)[O-])ccc1N1CCCCC1	14.1µM	i	i	i	i	i
CCS(=O)(=O)c1ncc(Cl)c(C(=O)N2CCN(c3cccc(Cl)c3)CC2)n1	13µM	i	nt	nt	i	i

Compound activity as filed in PubChem.
